Reference: PubChem BioAssay AID1159580 (chemical genetic matrix, 2015)
Screen size: about 5,500 compounds; about 2,000 (36%) were called active. Not shown: some 18% with an inconclusive outcome. No stated cut-off is given here; in the data, active means normalized growth mostly below about 0.91 (no sharp cut-off); inconclusive means no clear call, values can overlap the other calls; inactive means mostly above about 0.92. The list shows a part of the results.

Experiment: chemical genetic growth profiling, strain panel (AID 1159580);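 further: tested at 20 µM; growth read once vehicle control cultures reached saturation at 30 °C; 1 = growth at the plate median or of vehicle wells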
Conditions: S. cerevisiae deletion strains, growth OD

Measured: normalized growth

N#CCC(=O)Nc1ccccn1
inactive: locus YAL013W, strain DEP1, stronger effect = lower value 1.02 | locus YBR229C, strain ROT2, stronger effect = lower value 0.964 | locus YDL101C, strain DUN1, stronger effect = lower value 1.04 | locus YDR150W, strain NUM1, stronger effect = lower value 1.01 | locus YEL061C, strain CIN8, stronger effect = lower value 1.01 | locus YGR078C, strain PAC10, stronger effect = lower value 1.02 | locus YHR030C, strain SLT2, stronger effect = lower value 1.24 | locus YHR087W, strain rtc3, stronger effect = lower value 0.986 | locus YJR043C, strain POL32, stronger effect = lower value 1.01 | locus YJR075W, strain HOC1, stronger effect = lower value 1 | locus YKL190W, strain CNB1, stronger effect = lower value 1 | locus YLR039C, strain RIC1, stronger effect = lower value 1.01 | locus YLR058C, strain SHM2 (second series), stronger effect = lower value 0.995 | locus YLR085C, strain ARP6, stronger effect = lower value 1.06 | locus YLR262C, strain YPT6, stronger effect = lower value 0.989 | locus YML094W, strain GIM5, stronger effect = lower value 1.02 | locus YMR219W, strain ESC1, stronger effect = lower value 0.992 | locus YMR263W, strain SAP30, stronger effect = lower value 1.01 | locus YNL153C, strain GIM3, stronger effect = lower value 1.04 | locus YNL298W, strain CLA4 (second series), stronger effect = lower value 1.06 | locus YNL322C, strain KRE1, stronger effect = lower value 1.01 | locus YNR030W, strain Alg12, stronger effect = lower value 1.07 | locus YOL006C, strain TOP1, stronger effect = lower value 1.07 | locus YPL055C, strain LGE1, stronger effect = lower value 1.04 | locus YPL241C, strain CIN2, stronger effect = lower value 1.04 | locus YPR135W, strain CTF4, stronger effect = lower value 1.2
